Screening results (PubChem)
Rows were chosen to be rich in hits. Some 12% of all compounds tested hit in one or more screens of this group.
G9a block = inhibitors of human histone lysine methyltransferase G9a; Q96KQ7; G9a H3K9 monomethylation, AlphaScreen, 2 h; Potency, µM (highest dose often 102 µM), for inactives: top-dose activity, negative = inhibition, hits mostly inhibitors; hit rate 8.8% among 350,000; also: potency is read from the fitted curve at half-maximal effect; % is scaled to controls: 0 for no effect and ±100 for the full control effect; nearly all actives have a fitted effect of over 75% in size
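AlphaScreen read-out: biotin-H3K9 peptide (500 nM) methylation by 20 nM enzyme with 20 uM SAM, 2 h at room temperature after 15 min compound preincubation; anti-monomethyl H3K9 antibody plus donor/acceptor beads, 10 min dark.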
PI5P4K alpha inh = inhibitors of human PI5P4K alpha | P48426 | PI5P4Kalpha enzyme, ADP-Glo luminescence, 60 min; active compounds read low | max response, % | hit rate 1.2% among 330,000; active = max response of -50% or lower; inconclusive = between -30% and -50%; inactive = -30% or higher; also: value at the top dose of about 77 µM; % is scaled to controls: 0 for no effect and ±100 for the full control effect
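qHTS, 1536-well: enzyme/substrate mix, compound by pin tool, 5 microM ATP final; RT 60 min; ADP-Glo reagents 1 (45 min) then 2 (30 min); luminescence.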
JMJD2A Tudor inh = inhibitors of human JMJD2A Tudor domain; Potency, µM (titrated, usually from 114 µM), for the others: top-dose activity change, negative = inhibition, actives largely listed as inhibitors; O75164; AlphaScreen JMJD2A-Tudor / H3K4me3 peptide binding; hit rate 4.4% among 390,000; also: potency is read from the fitted curve at half-maximal effect; % is scaled to controls: 0 for no effect and ±100 for the full control effect; nearly all actives have a fitted effect of over 50% in size
BAZ2B inh = BAZ2B (human) inhibition. Q9UIF8. hit rate 4.4% among 360,000. Potency, µM (top dose mostly 114 µM), for the others: at the top dose activity change, negative = inhibition, usual class: inhibitors. AlphaScreen BAZ2B-H3K14Ac peptide displacement. AID 504333; also: potency is read from the fitted curve at half-maximal effect; % is scaled to controls: 0 for no effect and ±100 for the full control effect; nearly all actives have a fitted effect of over 60% in size
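AlphaScreen displacement: compounds (up to 110uM) incubated 30 min at room temperature with a preformed 50 nM BAZ2B/50 nM biotinylated H3K14Ac peptide complex in PBS pH 7.4 with Tween-20. Donor and acceptor beads at 10 ug/mL final added, 20 min light-protected before reading.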
PLK1 PBD inh = inhibitors of human PLK1 polo-box domain binding; hit rate 2.8% among 360,000; Plk1 PBD binding of FITC phosphopeptide, fluorescence polarization; AID 720504; P53350; Potency, µM, inactives show max response, negative = inhibition, usual class: inhibitors; also: potency is read from the fitted curve at half-maximal effect; series mostly up to about 57 µM; % is scaled to controls: 0 for no effect and ±100 for the full control effect; nearly all actives have a fitted effect of over 65% in size
Target sequence (P53350 whole entry, looked up, the tested form may be a part): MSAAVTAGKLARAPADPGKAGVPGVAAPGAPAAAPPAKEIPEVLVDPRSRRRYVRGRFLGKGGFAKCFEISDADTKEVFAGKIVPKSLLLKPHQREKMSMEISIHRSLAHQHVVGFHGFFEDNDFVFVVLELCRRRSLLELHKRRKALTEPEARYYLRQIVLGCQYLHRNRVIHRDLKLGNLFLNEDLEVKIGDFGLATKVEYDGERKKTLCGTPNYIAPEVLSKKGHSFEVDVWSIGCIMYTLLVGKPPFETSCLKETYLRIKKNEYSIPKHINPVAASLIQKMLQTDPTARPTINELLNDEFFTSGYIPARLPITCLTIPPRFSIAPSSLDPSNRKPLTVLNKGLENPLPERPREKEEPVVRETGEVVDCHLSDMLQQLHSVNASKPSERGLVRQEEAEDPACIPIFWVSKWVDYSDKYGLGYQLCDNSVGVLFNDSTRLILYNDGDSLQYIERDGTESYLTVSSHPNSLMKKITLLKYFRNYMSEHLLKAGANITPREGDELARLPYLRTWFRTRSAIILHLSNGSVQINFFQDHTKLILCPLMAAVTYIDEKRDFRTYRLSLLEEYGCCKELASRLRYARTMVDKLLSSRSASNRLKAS
HP1b chromo inh = HP1-beta chromodomain-methylated histone interaction inhibition; P83916; AlphaScreen HP1-beta / biotin-H3K9me3 peptide binding; Potency, µM (top dose mostly 114 µM), inactives show top-dose activity change, negative = inhibition, most hits filed as inhibitors; hit rate 0.56% among 390,000; AID 540317; also: potency is read from the fitted curve at half-maximal effect; nearly all actives have a fitted effect of over 70% in size
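Compound inhibition of the preformed complex between 50 nM HP1-beta and 50 nM biotinylated H3K9me3 peptide was read by AlphaScreen. Buffer was PBS pH 7.4 with 0.01% Tween-20. Incubations ran 30 min at room temperature, with 10 ug/mL donor/acceptor beads.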
The depositor's hits bear a star; ? = inconclusive; / = no result given; [ ] = another dose, or the depositor's remark. Unless noted, calls follow the shape of the dose curve; as a rule, active = well fitted curve in the direction sought with a large enough effect; inconclusive = small, poorly fitted or top-dose-only effect, or another doubt; inactive = no such curve, though single readings can be large; an effect the other way counts as inactive or inconclusive.

SMILES | G9a block | PI5P4K alpha inh | JMJD2A Tudor inh | BAZ2B inh | PLK1 PBD inh | HP1b chromo inh
CCc1ccc(C(=O)c2cn(CC(=O)Nc3cccc(OC)c3)c3ccc(OC)cc3c2=O)cc1 | 10µM* | / | 11µM* | 50µM* | / | 3%
CCCCCCCCCCCC1=C(O)C(=O)C=C(O)C1=O | / | -62* | 28µM* | / | 30µM* | ?
Cc1cccc(NC(=O)c2cc3c(=O)n(Cc4ccco4)ccc3nc2C)c1 | -4%[59 µM] | / | -33% | -27% | / | -14%
CCSc1ccc2nnc(-c3cccc(F)c3)n2n1 | 4µM* | / | 79µM* | 11% | ? | -37%
CN(C)CCC[C@@]1(c2ccc(F)cc2)OCc2cc(C#N)ccc21 | 17%[59 µM] | -5 | 35µM* | / | -3% | ?
CCN(CC)c1ccc(C=Nc2ccccc2)c(O)c1 | ? | -25 | -35% | -38% | -10% | ?
C#CCOCCOCCOCCNc1nc(N2CCN(C(=O)Cn3cc(CCO)nn3)CC2)nc(N2CCN(C(=O)[C@H](C(C)C)n3cc(CCO)nn3)CC2)n1 | 45µM* | 0 | -18% | ? | -7% | 11%
Cc1ncc([N+](=O)[O-])n1CC(=O)Nc1ccc(F)cc1F | 17% | 2 | -2% | 7% | 6% | 28%
COc1ccc(N(C(C)C(=O)N(C)Cc2ccccc2)S(C)(=O)=O)cc1 (stereo unspecified) | -8% | 1 | 7% | -3% | 3% | 36%
Cc1cc(C)cc(-n2c3nc4ccccc4nc3c3c(=O)n(Cc4ccco4)cnc32)c1 | ? | -29 | -25% | 50µM* | -14% | 23%
O=C(CSc1nc2c([nH]c3ccccc32)c(=O)n1-c1ccc(F)cc1)NCC1CCCO1 (stereo unspecified) | 0%[59 µM] | / | -5% | 4% | / | 25%[57 µM]
O=[N+]([O-])c1ccc(-c2cc(-c3ccncc3)nc3ccc4ccccc4c23)cc1 | 45µM* | / | -22% | ? | -8% | 2%
O=S(=O)(/N=C(/Nc1cccc2ccccc12)c1ccccc1)c1cccs1 | ? | -4 | -23% | -4% | -4% | -1%
Cc1cc(Cl)ccc1NC(=O)COC(=O)c1cc([N+](=O)[O-])ccc1N1CCOCC1 | 56µM* | 9 | ? | -28% | -10% | -23%
Cc1ccccc1C1CC(=O)Oc2cc(C)c(Cl)c(C)c21 (stereo unspecified) | 25% | / | / | / | / | /
CCc1sc(-c2cc3cccc(OC)c3oc2=O)nc1-c1cc(C)ccc1C | / | / | 37%[57.1 µM] | / | / | 55%[57 µM]
COc1ccc(NC2CCCN(C(=O)C3(C)CCCCC3)C2)cc1 (stereo unspecified) | / | 11 | -35% | 32µM* | -2% | -13%
COC(=O)C1=C(C)N=c2s/c(=C3\C(=O)Nc4ccccc43)c(=O)n2C1c1ccccc1 (stereo unspecified) | 7.9µM* | / | / | 7.9µM* | / | /
Cc1cc(C)cc(N=c2c([N+](=O)[O-])nn(-c3ccc(Cl)cc3)n2O)c1 | ? | 0 | ? | ? | 4% | -27%
CC(=O)Nc1cccc(NC(=O)Nc2ccc(C)c(Cl)c2)c1 | 12% | -1 | -21% | 3% | -3% | 2%
O=[N+]([O-])c1cc([N+](=O)[O-])c(Oc2cccnc2Br)cc1NN1CCCCC1 | 40µM* | -1 | ? | ? | -14% | ?
